We go through 38 compounds from PubChem BioAssay AID652208 (Broad Institute, 2013).

Entries with a potency or affinity are not part of this list. Activity calls are given as the source filed them.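 How the source made its calls: active means Loss of cell signal with fitted half-effect dose at or below twice the top valid tested dose; inconclusive means Poor fit, or flat fit from -70 to -30 percent; inactive means Half-effect above limit, rising signal, or flat within 30 percent.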

The test is described as follows: HEK293T cell cytotoxicity, dose response, cytotoxicity control for HIV Vif inhibitor project, cherry-picks (AID 652208). Conditions: HEK293T viability, CellTiter-Glo luminescence, 24 h; series mostly up to 26 µM. For orientation: ATP-based viability assays read luminescence as a measure of living cells.
For the compound `COc1ccc(OCCN2CCC(C(=O)NC(c3ccccn3)c3ccccc3OC)CC2)cc1` (stereo not drawn), the outcome was inactive.

As for `COC(=O)c1sc(-c2ccc(Cl)cc2)cc1NC(=O)CSCC(=O)O`, the compound was classed as inactive.

As to `O=C(Nc1cccc(-c2cc3ccccc3oc2=O)c1)c1ccc(Br)o1`, the result was inactive.

Take `COc1ccc2nc3ccccc3nc2c1NC(=O)c1ccc(Cl)cc1`: the result was inactive.

As to `COc1ccc(CNC(=O)Nc2cccs2)cc1OC`, the call was inactive.

Take `CCN1C(=O)c2cccc3c(S(=O)(=O)Nc4nc(C)cs4)ccc1c23`: the result was inactive.

On to `Cc1nnc(NC(=O)Cn2nc(C)c3ccccc3c2=O)s1`, for which the call was inactive.

With `COCCNC(=O)c1nn2c(C(F)(F)F)cc(-c3ccccc3)nc2c1Cl`, the compound was called inactive.

In the case of `O=C(c1cc(Cl)c(=O)n(Cc2ccccc2)c1)N1CCOCC1`, the result was inactive.

As for `Cc1ccc2c(c1)C1CN(C)CCC1N2S(=O)(=O)c1cccc(C(F)(F)F)c1` (stereo not drawn), the outcome was inactive.

For the compound `O=C(Nc1ccnc(-c2cccnc2)n1)c1cccs1`, the outcome was inactive.

In the case of `COc1ccccc1-c1cccc2nccn12`, the compound was classed as inactive.

`COc1cc(C2C3=C(COC3=O)Oc3cc4c(cc32)OCO4)cc(OC)c1O` (stereo not drawn): the result was inactive.

For `O=C(Nc1ccc2c(c1)nc1n2CCOC1)c1ccccc1`, the call was inactive.

With `CCOC(=O)Cc1csc(NC(=O)CSc2nnnn2-c2ccc(CC)cc2)n1`, the compound was classed as inactive.

For `O=C(CCNC(=O)c1ccco1)Nc1ccc(OC(F)(F)F)cc1`, the compound was classed as inactive.

Regarding `CCC(=O)Nc1ccc(-c2cc3ccccc3oc2=O)cc1`, the outcome was inactive.

`Cc1cc(C)c2nc3sc(C(=O)N4CCOCC4)c(N)c3cc2c1`: the compound was classed as inactive.

Regarding `Cc1cc(C(=O)Nc2c(F)c(F)c(F)c(F)c2F)n(-c2ccccc2)n1`, the compound was called inactive.

On to `CCNC(=O)[C@H]1O[C@@H](n2cnc3c(N)nc(NCCc4ccc(CCC(=O)O)cc4)nc32)[C@H](O)[C@@H]1O`, for which the result was inactive.

In the case of `Cc1ccc(-n2nnc3c(=O)n(CC(=O)OCc4ccccc4)cnc32)cc1`, the outcome was inactive.

For the compound `CC1(C)CC(=O)C2=C(C1)Nc1ccccc1N(C(=O)C1CC1)C2c1ccco1` (stereo not drawn), the compound was called inactive.

For `Cc1nc(NC(=O)C(C)Oc2cccc(Cl)c2)sc1C(=O)N(C)C` (stereo not drawn), the outcome was inactive.

For the compound `CC(=O)Nc1cc(NC(=O)C2C3C=CC(C3)C2C(=O)O)ccc1Cl` (stereo not drawn), the outcome was inactive.

On to `COc1ccc(OC)c(NC(=O)c2cc3ccccc3cc2OC)c1`, for which the compound was classed as inactive.

`COc1cccc(-c2cc(NC=O)c3ncc(-c4cc(OC)c(OC)c(OC)c4)n3c2)c1`: the outcome was inactive.

Turning to `O=C(CCCOc1ccc(Br)cc1)NNC(=O)c1ccncc1`, the compound was classed as inactive.

As to `Cc1cc(S(=O)(=O)N2CCOCC2)ccc1OCC(=O)NCCN1CCOCC1`, the compound was classed as inactive.

On to `COc1ccc(-c2cc(C(F)(F)F)n3nc(C(=O)NCc4ccco4)c(Cl)c3n2)cc1`, for which the outcome was inactive.

For the compound `O=C(c1ccc(Cl)c(Cl)c1)N(Cc1ccco1)c1ccc(O)cc1`, the compound was called inactive.

As to `CC(C(=O)O)c1ccc(N2Cc3ccccc3C2=O)cc1` (stereo not drawn), the outcome was inactive.

For the compound `S=C(Nc1ccccc1)N1CCn2c(nc3ccccc32)C1`, the call was inactive.

Turning to `COc1ccccc1Oc1coc2cc(OCC(N)=O)ccc2c1=O`, the compound was called inactive.

`Cc1cccc(N2CCN(C(=O)c3cc4ccccc4oc3=O)CC2)c1C`: the compound was called inactive.

On to `COc1ccccc1C1C2=C(COC2=O)Nc2cc3c(cc21)OCO3` (stereo not drawn), for which the result was inactive.

As for `O=C(COC(=O)c1ccccc1Br)NC1CCCC1`, the compound was classed as inactive.

Consider `CC(NC(=O)CSc1nc2c(c(C(F)(F)F)n1)CCc1ccccc1-2)c1ccccc1` (stereo not drawn), for which the call was inactive.

Take `COc1ccccc1CNC(=O)CSC1=NCCS1`: the compound was classed as inactive.
